These results are taken from ChEMBL document CHEMBL1961873, “Compounds: GSK PKIS; Assays: Nanosyn kinase panel” (2012).

Test [1] addresses Serine/threonine-protein kinase PAK 6 (Homo sapiens) (UniProt Q9NQU5). To be noted: at 1 µM.
Test [2] deals with Tyrosine-protein kinase ABL1 (Homo sapiens), P00519 [E255K]. To be noted: at 0.1 µM.
The test system is the same in test [3]. To be noted: at 1 µM.
Test [4] relates to Tyrosine-protein kinase ABL1 (Homo sapiens), P00519 [H396P]. To be noted: at 0.1 µM.
Test [5] shares this test system. To be noted: at 1 µM.
The subject of test [6] is Tyrosine-protein kinase ABL1 (Homo sapiens), P00519 [M351T]. To be noted: at 0.1 µM.
For test [7] the test system is unchanged. To be noted: at 1 µM.
Test [8] has as its system Tyrosine-protein kinase ABL1 (Homo sapiens), P00519 [Q252H]. To be noted: at 0.1 µM.
Test [9] has the same test system. To be noted: at 1 µM.
Test [10] concerns Tyrosine-protein kinase ABL1 (Homo sapiens), P00519 [T315I]. To be noted: at 0.1 µM.
Test [11] shares this test system. To be noted: at 1 µM.
For test [12], the system named is Tyrosine-protein kinase ABL1 (Homo sapiens), P00519 [Y253F]. To be noted: at 0.1 µM.
The test system is the same in test [13]. To be noted: at 1 µM.
Test [14] deals with Tyrosine-protein kinase ABL1 (Homo sapiens) (UniProt P00519). To be noted: at 0.1 µM.
The target is the same in test [15]. To be noted: at 1 µM.
Test [16] concerns the target ALK tyrosine kinase receptor (Homo sapiens) (UniProt Q9UM73). To be noted: at 0.1 µM.
For test [17] the target is unchanged. To be noted: at 1 µM.
The target in test [18] is Tyrosine-protein kinase ABL2 (Homo sapiens) (UniProt P42684). To be noted: at 0.1 µM.
Chain of Tyrosine-protein kinase ABL2 (Homo sapiens) (P42684 whole entry): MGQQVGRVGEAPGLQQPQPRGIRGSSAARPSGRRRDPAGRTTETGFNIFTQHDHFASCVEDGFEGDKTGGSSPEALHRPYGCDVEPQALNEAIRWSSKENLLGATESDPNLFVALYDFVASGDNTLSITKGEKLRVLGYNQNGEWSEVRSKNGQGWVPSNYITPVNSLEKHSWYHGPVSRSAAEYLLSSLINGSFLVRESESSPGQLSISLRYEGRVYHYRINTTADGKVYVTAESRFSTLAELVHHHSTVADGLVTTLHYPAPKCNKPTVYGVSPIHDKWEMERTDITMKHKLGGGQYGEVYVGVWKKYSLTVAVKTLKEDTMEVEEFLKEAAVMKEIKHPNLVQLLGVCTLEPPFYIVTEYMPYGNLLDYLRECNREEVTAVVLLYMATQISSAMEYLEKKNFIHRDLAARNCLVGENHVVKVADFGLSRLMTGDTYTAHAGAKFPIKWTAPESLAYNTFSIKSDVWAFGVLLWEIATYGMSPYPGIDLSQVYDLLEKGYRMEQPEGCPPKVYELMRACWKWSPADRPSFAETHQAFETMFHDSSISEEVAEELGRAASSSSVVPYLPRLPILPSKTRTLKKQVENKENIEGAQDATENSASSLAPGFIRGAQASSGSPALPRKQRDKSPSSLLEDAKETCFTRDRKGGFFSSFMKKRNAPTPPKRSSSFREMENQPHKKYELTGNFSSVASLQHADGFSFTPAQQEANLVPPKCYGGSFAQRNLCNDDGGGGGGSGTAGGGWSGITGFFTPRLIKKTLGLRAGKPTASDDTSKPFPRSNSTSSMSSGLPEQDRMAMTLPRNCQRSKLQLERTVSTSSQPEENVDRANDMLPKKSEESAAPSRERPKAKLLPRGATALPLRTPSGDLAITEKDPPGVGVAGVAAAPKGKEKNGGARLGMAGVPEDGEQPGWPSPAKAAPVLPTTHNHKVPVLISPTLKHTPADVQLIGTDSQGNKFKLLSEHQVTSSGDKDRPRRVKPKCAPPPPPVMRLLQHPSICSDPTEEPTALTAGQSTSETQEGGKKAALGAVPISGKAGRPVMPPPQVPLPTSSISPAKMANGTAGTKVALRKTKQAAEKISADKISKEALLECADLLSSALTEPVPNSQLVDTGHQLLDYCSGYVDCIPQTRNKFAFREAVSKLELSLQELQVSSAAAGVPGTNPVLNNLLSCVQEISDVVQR
Test [19] shares this target. To be noted: at 1 µM.
The target in test [20] is Tyrosine-protein kinase receptor UFO (Homo sapiens) (UniProt P30530). To be noted: at 0.1 µM.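 Note: values are mean percent inhibition of AXL from the GSK PKIS screen.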
Chain of Tyrosine-protein kinase receptor UFO (Homo sapiens) (P30530 whole entry): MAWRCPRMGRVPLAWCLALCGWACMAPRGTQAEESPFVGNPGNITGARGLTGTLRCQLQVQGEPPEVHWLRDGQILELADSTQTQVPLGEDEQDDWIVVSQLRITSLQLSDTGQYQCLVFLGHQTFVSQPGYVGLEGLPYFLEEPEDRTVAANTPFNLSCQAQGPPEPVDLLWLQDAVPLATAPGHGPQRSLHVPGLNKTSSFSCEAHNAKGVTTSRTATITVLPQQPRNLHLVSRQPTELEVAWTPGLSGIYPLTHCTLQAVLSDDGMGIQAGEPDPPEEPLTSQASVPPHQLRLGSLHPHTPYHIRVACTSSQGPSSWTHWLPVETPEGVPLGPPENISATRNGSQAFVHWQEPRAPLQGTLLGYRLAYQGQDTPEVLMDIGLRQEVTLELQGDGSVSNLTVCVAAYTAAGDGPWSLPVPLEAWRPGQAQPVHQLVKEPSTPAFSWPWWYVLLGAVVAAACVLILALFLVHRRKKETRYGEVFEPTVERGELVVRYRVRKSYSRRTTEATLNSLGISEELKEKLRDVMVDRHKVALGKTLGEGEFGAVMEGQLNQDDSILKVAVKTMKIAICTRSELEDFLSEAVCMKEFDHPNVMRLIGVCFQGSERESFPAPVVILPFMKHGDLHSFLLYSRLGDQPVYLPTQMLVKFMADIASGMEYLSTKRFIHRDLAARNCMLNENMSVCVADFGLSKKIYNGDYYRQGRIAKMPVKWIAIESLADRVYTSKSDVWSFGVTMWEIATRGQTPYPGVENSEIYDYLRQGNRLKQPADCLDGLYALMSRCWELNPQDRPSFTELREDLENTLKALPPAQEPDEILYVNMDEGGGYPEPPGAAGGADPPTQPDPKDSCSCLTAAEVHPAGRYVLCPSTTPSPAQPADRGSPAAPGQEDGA

The structures appear in SMILES notation. Several values for one entry are separate records, joined by “and”; a condition that tells them apart may be missing. Equal entries are not always repeated.

Chain of ALK tyrosine kinase receptor (Homo sapiens) (Q9UM73 19-1620 limits assumed): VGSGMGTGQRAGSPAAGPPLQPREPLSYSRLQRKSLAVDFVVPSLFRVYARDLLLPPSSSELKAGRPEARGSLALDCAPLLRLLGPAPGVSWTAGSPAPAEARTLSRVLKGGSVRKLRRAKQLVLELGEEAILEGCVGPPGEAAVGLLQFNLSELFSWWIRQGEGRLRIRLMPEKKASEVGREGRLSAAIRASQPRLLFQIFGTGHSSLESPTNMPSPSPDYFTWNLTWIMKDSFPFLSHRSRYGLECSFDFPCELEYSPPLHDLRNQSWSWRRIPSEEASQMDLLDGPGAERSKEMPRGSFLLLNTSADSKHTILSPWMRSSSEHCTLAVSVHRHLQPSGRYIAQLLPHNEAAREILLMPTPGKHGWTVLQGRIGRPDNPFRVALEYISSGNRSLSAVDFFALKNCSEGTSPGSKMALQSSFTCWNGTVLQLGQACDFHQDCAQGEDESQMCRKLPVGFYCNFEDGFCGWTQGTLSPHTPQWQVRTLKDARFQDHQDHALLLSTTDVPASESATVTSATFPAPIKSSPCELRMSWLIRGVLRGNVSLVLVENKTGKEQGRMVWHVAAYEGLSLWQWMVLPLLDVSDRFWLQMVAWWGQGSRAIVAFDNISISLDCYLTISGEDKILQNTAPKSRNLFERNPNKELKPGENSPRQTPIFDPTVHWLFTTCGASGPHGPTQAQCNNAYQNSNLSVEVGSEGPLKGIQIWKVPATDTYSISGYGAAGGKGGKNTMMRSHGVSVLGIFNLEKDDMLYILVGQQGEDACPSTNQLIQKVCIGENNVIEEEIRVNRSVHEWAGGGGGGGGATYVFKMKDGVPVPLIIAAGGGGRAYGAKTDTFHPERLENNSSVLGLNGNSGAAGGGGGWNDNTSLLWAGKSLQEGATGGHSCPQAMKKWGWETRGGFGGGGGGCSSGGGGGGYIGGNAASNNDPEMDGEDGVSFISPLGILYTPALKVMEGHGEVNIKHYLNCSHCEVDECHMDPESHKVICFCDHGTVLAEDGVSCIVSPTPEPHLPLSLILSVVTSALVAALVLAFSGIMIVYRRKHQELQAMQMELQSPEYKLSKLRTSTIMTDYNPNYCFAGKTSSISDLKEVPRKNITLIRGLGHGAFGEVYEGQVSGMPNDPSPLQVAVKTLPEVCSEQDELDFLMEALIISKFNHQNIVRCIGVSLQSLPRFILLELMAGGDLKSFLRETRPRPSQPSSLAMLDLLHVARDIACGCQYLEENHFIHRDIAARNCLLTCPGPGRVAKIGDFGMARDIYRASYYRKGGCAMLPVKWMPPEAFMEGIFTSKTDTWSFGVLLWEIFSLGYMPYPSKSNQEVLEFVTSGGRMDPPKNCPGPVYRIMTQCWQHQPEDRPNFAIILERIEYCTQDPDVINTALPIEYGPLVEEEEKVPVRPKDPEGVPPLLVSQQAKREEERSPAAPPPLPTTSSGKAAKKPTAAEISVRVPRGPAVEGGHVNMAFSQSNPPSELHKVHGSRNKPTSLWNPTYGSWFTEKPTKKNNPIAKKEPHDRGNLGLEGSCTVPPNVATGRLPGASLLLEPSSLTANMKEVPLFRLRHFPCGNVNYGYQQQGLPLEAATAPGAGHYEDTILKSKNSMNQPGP
Chain of Serine/threonine-protein kinase PAK 6 (Homo sapiens) (Q9NQU5 whole entry, looked up): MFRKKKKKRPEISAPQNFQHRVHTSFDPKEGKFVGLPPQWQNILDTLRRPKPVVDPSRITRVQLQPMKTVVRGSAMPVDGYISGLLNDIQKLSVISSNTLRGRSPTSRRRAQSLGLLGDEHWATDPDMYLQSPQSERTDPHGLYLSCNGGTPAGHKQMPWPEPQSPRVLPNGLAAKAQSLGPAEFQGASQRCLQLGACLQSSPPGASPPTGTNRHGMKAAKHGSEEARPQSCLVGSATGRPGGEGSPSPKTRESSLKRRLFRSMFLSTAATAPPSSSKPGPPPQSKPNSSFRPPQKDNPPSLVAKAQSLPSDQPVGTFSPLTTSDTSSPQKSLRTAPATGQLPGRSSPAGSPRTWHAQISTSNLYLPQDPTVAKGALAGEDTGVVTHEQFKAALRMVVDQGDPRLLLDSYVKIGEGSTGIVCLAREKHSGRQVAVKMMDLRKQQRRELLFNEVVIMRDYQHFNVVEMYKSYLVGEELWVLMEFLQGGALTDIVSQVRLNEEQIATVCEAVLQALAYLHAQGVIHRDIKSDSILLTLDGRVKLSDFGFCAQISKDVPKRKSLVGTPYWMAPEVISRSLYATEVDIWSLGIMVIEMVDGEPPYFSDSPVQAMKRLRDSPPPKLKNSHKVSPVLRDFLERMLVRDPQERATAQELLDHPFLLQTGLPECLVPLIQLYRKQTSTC

For `CS(=O)(=O)CCNCc1ccc(-c2ccc3ncnc(Nc4ccc(OCc5ccccc5)cc4)c3c2)o1`, the inhibition (as a rule, the drop in the measured response relative to a control, in per cent) in test [1] is -0.08%; in [2] it was 2.13%; in test [3] it was 3.38%; in test [4], 4.24%; in test [5], 5.36%; in [6], 2.42%. Further, the inhibition in test [7] is 4.54%; in test [8], 3.95%; in [9], 5.12%; in test [10] it was 1.78%; in test [11], 4.95%; in test [12], 2.39%. For the same compound, the inhibition in [13] turned out to be 4.13%; in [14] it was 5.38%; in [15], 5.59%; in test [16], 2.33%; in [17], 2.76%; in test [18], 2.73%. Further, the inhibition in test [19] was 4.87%; in [20], -3.92%.

As to `Cc1cc(O)cc(C)c1/C=C/c1cncc(C(N)=O)c1`, the inhibition in [1] was 10.6%; in test [2], 15.7%; in test [3], 61%; in test [4], 20.4%; in [5], 70.1%; in [6], 18.5%. In addition, the inhibition in test [7] was determined as 69%; in [8], 18.7%; in test [9] it was 67.5%; in test [10] it was 2.31%; in [11], 7.26%; in [12] it was 27.8%. Also, the inhibition came out at 73.6% in [13]; 15.1% in [14]; 66% in test [15]; 3.62% in [16]; 4.41% in test [17]; 12.2% in test [18]. In addition, the inhibition in test [19] was 59.3%; in test [20] it was -2.07%.

With `CS(=O)(=O)CCNCc1ccc(-c2ccc3ncnc(Nc4ccc(OCc5cccc(C(F)(F)F)c5)cc4)c3c2)o1`, the inhibition in [1] was -8.87%; in test [2], 0.33%; in test [3], 2.52%; in [4], 3.55%; in test [5], 4.29%; in [6], -0.21%. Besides, the inhibition was 1.37% in [7]; 3.36% in test [8]; 4.5% in test [9]; 1.82% in test [10]; 2.39% in test [11]; 2.96% in test [12]. The inhibition was determined as 3.54% in test [13]; 6.46% in test [14]; 8.69% in test [15]; 3% in test [16]; 5.12% in test [17]; 4.21% in test [18]. Besides, the inhibition in test [19] was 8.35%; in test [20], -6.74%.

Regarding `N#Cc1cccc(Nc2ncc(-c3ccccc3)o2)c1`, the inhibition in [1] was -3.46%; in [2] it was 1.93%; in test [3], 13.5%; in test [4], 4.61%; in test [5], 26.9%; in test [6], 2.88%. In addition, the inhibition in [7] came out at 27.1%; in test [8], 3.25%; in test [9], 21.2%; in test [10] it was 2.21%; in test [11], 10.4%; in test [12], 4.28%. The inhibition in test [13] is 21.7%; in [14], 3.9%; in test [15] it was 20.6%; in test [16], 1.63%; in [17] it was 2.63%; in [18], 4.38%. Moreover, the inhibition was 20.3% in test [19] and -2.1% in test [20].

As for `COc1ccc(-c2nn3ncccc3c2-c2ccnc(Nc3ccc(F)c(F)c3)n2)cc1`, the inhibition was -1.89% in test [1]; 3.61% in test [2]; 10.3% in test [3]; 4.57% in test [4]; 22.8% in test [5]; 17% in test [6]. Also, the inhibition in test [7] is 58.1%; in test [8], 12.2%; in test [9], 47.4%; in test [10] it was 5.18%; in test [11], 16.6%; in test [12], 5.29%. The inhibition in test [13] amounted to 17.1%; in test [14], 3.82%; in test [15] it was 14.7%; in test [16], 2.49%; in [17] it was 8.04%; in test [18], 2.7%. The inhibition is 11.9% in test [19] and -1.84% in [20].

Turning to `Nc1nccc(-c2c(-c3ccc(F)cc3)ncn2C2CCNCC2)n1`, the inhibition was -8.13% and -0.6% in [1]; -2.24% and 1.83% in [2]; -1.66% and 0.75% in [3]; -1.77% and 0.86% in test [4]; 3.78% and 0.72% in test [5]; -2.76% and 1.38% in test [6]. In addition, the inhibition in test [7] was 4.44% and 1.12%; in [8], -0.74% and -0.69%; in test [9], 4.57% and 2.57%; in [10], -3.43% and 2.15%; in test [11] it was 1.38% and 1.78%; in test [12], -2.62% and 1.74%. For the same compound, the inhibition in [13] was 3.43% and 4.65%; in [14], -2.44% and 0.45%; in [15] it was 7.89% and 5.4%; in [16], -2.83% and 0.4%; in test [17], -1.85% and 1.82%; in test [18], -2.01% and -0.73%. Further, the inhibition in [19] is 3% and 19.3%; in test [20] it was 3.6% and 1.09%.

With `COc1cc(Nc2ncc(-c3ccccc3)o2)cc(OC)c1`, the inhibition in [1] is -4.99%; in test [2], 5.8%; in [3], 23.1%; in test [4] it was 9.34%; in [5] it was 39.7%; in [6] it was 8.13%. In addition, the inhibition in test [7] amounted to 41.1%; in test [8], 9.25%; in test [9], 33.6%; in test [10], 4.18%; in test [11] it was 13.2%; in test [12], 13.2%. Moreover, the inhibition worked out at 50.9% in [13]; 8.41% in test [14]; 35.4% in test [15]; 2.73% in [16]; 4.06% in [17]; 5.68% in [18]. In addition, the inhibition in test [19] was 29.4%; in test [20] it was -6.45%.

On to `NC(=O)c1ccc2c(-c3ccnc(NCCCO)n3)c(-c3ccc(F)cc3)nn2c1`, for which the inhibition was -5.05% in test [1]; 4.7% in [2]; 7.28% in test [3]; 6.27% in [4]; 8.34% in test [5]; 3.9% in test [6]. The inhibition in test [7] turned out to be 10.1%; in test [8], 5.67%; in test [9] it was 10.2%; in test [10], 2.91%; in [11] it was 6.37%; in test [12], 7.28%. Further, the inhibition in test [13] was 8.72%; in [14], 4.37%; in [15], 13.2%; in test [16], 3.18%; in [17], 7.82%; in test [18], 4.85%. Further, the inhibition in test [19] is 10.1%; in test [20], -6.77%.

Turning to `CN1CCN(Cc2ccc(-c3cc4ncnc(Nc5ccc(OCc6cccc(F)c6)c(Cl)c5)c4s3)o2)CC1`, the inhibition in [1] was -4.15% and 3.43%; in test [2] it was 2.21% and 2.71%; in test [3] it was 7.15% and 8.4%; in [4], 4.73% and 6.21%; in test [5], 14.3% and 18%; in [6], 1.3% and 4.75%. Also, the inhibition in test [7] was 14.7% and 17.9%; in [8] it was 4.48% and 6.29%; in test [9] it was 16.1% and 20.9%; in [10], 3.33% and 5.07%; in test [11], 16.3% and 19.7%; in test [12] it was 4.69% and 4.76%. Further, the inhibition was 12.2% and 15.9% in [13]; 3.24% and 4% in test [14]; 9.31% and 11% in test [15]; 2.64% and 4.3% in test [16]; 8.37% and 11.1% in [17]; 3.03% and 4.53% in test [18]. In addition, the inhibition in test [19] is 5.38% and 10.7%; in [20] it was -3.61% and -5.96%.

`COc1ccccc1-c1cc(/C=C2\C(=O)Nc3ncc(Br)cc32)cc(Br)c1O`: the inhibition in [1] is -6.64%; in test [2], 5.22%; in test [3] it was 22.3%; in test [4], 6.17%; in [5] it was 21.9%; in test [6] it was 5.09%. Further, the inhibition in test [7] amounted to 19.8%; in [8], 6.3%; in test [9], 20.5%; in [10], 1.82%; in test [11], 5.39%; in test [12], 5.65%. Moreover, the inhibition came to 20% in [13]; 4.63% in [14]; 27.9% in [15]; 2.62% in test [16]; 6.47% in [17]; 3.44% in test [18]. For the same compound, the values for the inhibition in [19] and in test [20] were 15.1% and -9.46%, respectively.
